High-throughput results deposited in PubChem BioAssay by Johns Hopkins Ion Channel Center.
Rows were chosen to be rich in hits. Some 1.6% of all compounds tested hit in one or more screens of this group.
KCNQ2 inh = inhibitors of rat KCNQ2 potassium channel | B-score at 10 µM | O88943 | 310,000 compounds, 1.1% hits | CHO-K1 KCNQ2, FluxOR thallium flux, 20 min; stronger effect = lower value;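 active means fluorescence ratio B-score at most minus 3 library SDs, with starting brightness B-score within 2 library SDs, cut at about -5.5 in these data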
KCNQ2 enhance = KCNQ2 (rat) channel potentiation | 310,000 compounds, 0.54% hits | B-score at 10 µM | O88943 | CHO-K1 KCNQ2, FluxOR thallium flux fluorescence; stronger effect = higher value;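 active means fluorescence ratio B-score at least 3 SD of library B-scores, with initial fluorescence B-score within 3 of them, cut at about 5.3 in these data; same plate scores as AID 2156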;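 further: B-score of peak minus minimum over baseline fluorescence ratio after K+ and Tl+ stimulus; positive B-score means potentiation of KCNQ2 with more thallium influx and brighter signal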
* hit, by the source's call; i = inactive; x = not tested or not shown.

SMILES	KCNQ2 inh	KCNQ2 enhance
Cc1cccc(C)c1NC(=O)CCn1cnc2ccccc2c1=O	i	x
CCN(CC)c1ccc(NC(=O)CSc2ccsc2[N+](=O)[O-])c(C)c1	i	5.5*
O=C(NCc1ccco1)c1ccc(-c2ccc(Cl)cc2)o1	i	x
COc1ccccc1NC(=O)/C(=C/c1cccc([N+](=O)[O-])c1)c1ccccc1	-6*	-6
COc1ccc(C(c2nnnn2Cc2ccccc2)N2CCN(c3nc4ccccc4s3)CC2)cc1OC (stereo not given)	i	x
CC(=O)Nc1ccc2c(c1)CCc1ccccc1-2	i	x
O=C(c1ccccc1)c1cccc[n+]1[O-]	i	2.5
O=C(O)COc1c(-c2ccco2)oc2ccccc2c1=O	i	2
O=C(CCn1c(=O)oc2ccc(Cl)cc21)NCCCN1CCOCC1	i	x
O=C(CSCc1ccccc1)N1CCN(c2ccccc2)CC1	i	x
COc1ccc(OC)c(S(=O)(=O)Nc2cc3c4c(c2)C(C)C(=O)N4CCC3)c1 (stereo not given)	i	0.44
Cc1nn(Cc2ccc(C(=O)N3c4ccc(F)cc4CCC3C)o2)c(C)c1Br (stereo not given)	-7.6*	-7.6
Cc1ccccc1Cn1c(CN2CCc3ccccc3C2)nc2c1c(=O)n(C)c(=O)n2C	-6.1*	-6.1
Cc1ccc2ncc(S(=O)(=O)c3ccccc3)c(N3CCCCC3C)c2c1 (stereo not given)	-6.1*	-6.1
OCC[C@@H]1C[C@H](O)[C@@H](O)[C@]2(OCc3ccccc32)O1	i	3
Cc1cccnc1NC(=O)c1ccc(NS(=O)(=O)/C=C/c2ccccc2)cc1	i	x
Cc1ccccc1CC(=O)NC1CCCc2ccccc21 (stereo not given)	i	x
COc1ccc2c(c1)Sc1ccccc1N2CCN(C)C	i	x
CN(C)CCCN1c2ccc([N+](=O)[O-])cc2CCc2cc([N+](=O)[O-])ccc21	i	x
O=C(/C=C/c1cn(CC(O)CN2CCCCC2)c2ccccc12)c1ccccc1 (stereo not given)	-5.7*	-5.7
O=C(Nc1nccs1)c1ccc2ccccc2c1	i	1.3
O=C(NC(Nc1nc2ccc([N+](=O)[O-])cc2s1)(C(F)(F)F)C(F)(F)F)c1ccccc1Cl	-10*	-10
CCOC(=O)c1c(C)n(-c2ccc(C)cc2)c2ccc(OCC(O)CNCC3CCCO3)cc12 (stereo not given)	-6.3*	-6.3
COc1ccc(NC(=O)CCOc2ccccc2C)cc1S(=O)(=O)N1CCCCC1	i	1.7
CCCn1c(=O)c(C(=O)NCCc2ccc(Cl)cc2)c(O)c2ccccc21	-5.6*	-5.6
SMILES	KCNQ2 inh	KCNQ2 enhance
Cc1nc2ccc([N+](=O)[O-])cc2c(=O)n1Cc1ccc(F)cc1	i	x
CSc1ccccc1NC(=O)CN(c1cc(C)cc(C)c1)S(C)(=O)=O	i	x
CCOC(=O)CC1C(=O)NCCN1c1nc2ccc(C)cn2c(=O)c1/C=C1\SC(=S)N(C(C)CC)C1=O (stereo not given)	-7.7*	-7.7
O=S(=O)(c1ccc(Cl)cc1)N1CCCC1c1nc(-c2cccc(Cl)c2)no1 (stereo not given)	-5.9*	-5.9
Cc1nn(-c2ccccc2)c(C)c1N	i	1.1
O=C(N/N=C/c1ccc(O)c(Br)c1)c1cc2c(ccc3ccccc32)o1	i	x
CCOc1ccc(C(=O)C(C)OC(=O)Cn2[nH]c(=O)c3ccccc3c2=O)cc1 (stereo not given)	i	0.58
COc1ccc(OC)c(C2Nc3ccccc3NC3=C2C(=O)CC(C)(C)C3)c1 (stereo not given)	i	0.45
Cc1cccc(NS(=O)(=O)c2cc(C(=O)OC(C)C(=O)NCc3ccc4c(c3)OCO4)ccc2C)c1 (stereo not given)	-6.4*	-6.4
CCOC(=O)c1c(CN2CCOCC2)n(-c2ccccc2)c2cc(Br)c(OC)cc12	i	x
COC(=O)c1ccccc1NC(=O)c1ccc(COc2cccc3ccccc23)o1	-6.5*	-6.5
Cc1ccc(-c2nc3ccccc3c(C(=O)NCc3cccs3)c2C)cc1	-6.6*	-6.6
CN(Cc1ccccc1)C(=O)c1nc2ccccn2c1CN1CCc2sccc2C1	-5.9*	-5.9
CN(C)CCCNC(=S)N1CCn2c(nc3ccccc32)C1	i	x
O=C(COc1ccccc1)Nc1ccccc1N1CCCCC1	i	x
O=C(NCc1cccnc1)/C(=C/c1ccc(-c2ccc(Cl)cc2)o1)S(=O)(=O)c1ccccc1	-6.2*	-6.2
COc1ccc(CN2CCNC(=O)C2CC(=O)NCCc2c[nH]c3ccccc23)c(OC)c1 (stereo not given)	i	0.59
Cc1ccc(C)c2[nH]c(=O)c(C(c3nnnn3CCc3ccccc3)N3CCOCC3)cc12 (stereo not given)	-6*	-6
COc1ccc(NC(=O)CC2CCCC2)cc1S(=O)(=O)N1CCCCC1	i	1.6
Cc1ccc(Cl)cc1N1CCN(S(=O)(=O)c2c(C)[nH]c(C)c2C(=O)N2CCCCC2)CC1	-7.2*	-7.2
COc1ccc(OCC(=O)Nc2c(C(=O)N(CCN(C)C)Cc3ccco3)oc3ccccc23)cc1	i	x
Cc1cc2c(cn1)C(CCC#N)(CCC#N)c1ccccc1-2	i	x
N#C/C(=C\c1c(F)cccc1Cl)C(=O)NC1CC1	i	x
COc1ccc(N2CCN(C(CNC(=O)CC(C)(C)C)c3ccc4c(c3)OCO4)CC2)cc1 (stereo not given)	i	1.3
